Screens: PubChem, National Center for Advancing Translational Sciences (NCATS)
This is a sample that favours compounds with a hit; in the whole collection about 5.7% have one here.
JMJD2A Tudor inh – qHTS Assay for Inhibitors of JMJD2A-Tudor Domain; AlphaScreen JMJD2A-Tudor / H3K4me3 peptide binding; Potency, µM (series often up to 114 µM), without a hit: at the top dose activity change, negative = inhibition, actives largely listed as inhibitors; actives 4.4% (n = 390,000); AID 504339, 2011; further: potency means the concentration at half of the fitted maximal effect; on the % scale 0 is the no-effect control and ±100 the full control effect; nearly all actives have a fitted effect of over 50% in size
L3MBTL1 inh – qHTS Assay for the Inhibitors of L3MBTL1; Potency, µM (doses to about 57.1 µM), without a hit: at the top dose activity, negative = inhibition, actives largely listed as inhibitors; actives 0.66% (n = 230,000); AlphaScreen L3MBTL1–H3K9me1 peptide binding; further: potency means the concentration at half of the fitted maximal effect; on the % scale 0 is the no-effect control and ±100 the full control effect; nearly all actives have a fitted effect of over 60% in size
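First, the protein-peptide complex forms for 30 min at room temperature (L3MBTL1 50 nM, biotinylated H3K9me1 peptide 75 nM). Next, compounds are pin-transferred and incubated 30 min. Finally, AlphaScreen beads are added and read after 30 min.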
KDM4E inh – qHTS Assay for Inhibitors of Human Jumonji Domain Containing 2E (JMJD2E) | Lysine-specific demethylase 4E (Homo sapiens), B2RXH2 | Potency, µM (highest dose often 57.1 µM), for the others: at the top dose activity change, negative = inhibition, hits mostly inhibitors | actives 1.6% (n = 230,000) | JMJD2E catalytic domain, FDH-coupled NADH fluorescence (FDH is formaldehyde dehydrogenase); active means well fitted inhibition curve with a large enough effect, not every such curve was filed as active; inconclusive means small, poorly fitted or top-dose-only effect, or another doubt; inactive means no such curve, though single readings can be large or run the other way;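 further: potency means the concentration at half of the fitted maximal effect; 0% = wells with enzyme and -100% = buffer wells without enzyme; nearly all actives have a fitted effect of over 50% in size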
HP1b binding inh – HTS for Inhibitors of HP1-beta Chromodomain Interactions with Methylated Histone Tails; Potency, µM (doses to about 114 µM), without a hit: at the top dose activity change, negative = inhibition, actives largely listed as inhibitors; actives 0.56% (n = 390,000); AlphaScreen HP1-beta / biotin-H3K9me3 peptide binding; further: potency means the concentration at half of the fitted maximal effect; nearly all actives have a fitted effect of over 70% in size
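HP1-beta protein (50 nM final) preincubated 30 min at room temperature with biotinylated H3(1-18)K9me3 peptide (50 nM) in PBS pH 7.4, 0.01% Tween-20, then compound added for 30 min. AlphaScreen streptavidin donor/nickel chelate acceptor beads (10 ug/mL final), 30 min dark, luminescence read.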
BAZ2B block – qHTS Assay for Inhibitors of BAZ2B | Bromodomain adjacent to zinc finger domain protein 2B (Homo sapiens), Q9UIF8 | AlphaScreen BAZ2B-H3K14Ac peptide displacement | Potency, µM (doses to about 114 µM), without a hit: at the top dose activity change, negative = inhibition, usual class: inhibitors | actives 4.4% (n = 360,000); further: potency means the concentration at half of the fitted maximal effect; on the % scale 0 is the no-effect control and ±100 the full control effect; nearly all actives have a fitted effect of over 60% in size
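Complex of BAZ2B and biotin-H3K14Ac (50 nM apiece) forms over 30 min at RT, then faces library compounds up to 110 uM for another 30 min; AlphaScreen beads added, 20 min dark incubation, luminescence read.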
PI5P4K alpha inh – qHTS for Inhibitors of phosphatidylinositol 5-phosphate 4-kinase (PI5P4K) | Phosphatidylinositol 5-phosphate 4-kinase type-2 alpha (Homo sapiens), P48426 | PI5P4Kalpha enzyme, ADP-Glo luminescence, 60 min; active compounds read low | max response, % | actives 1.2% (n = 330,000) | AID 652105, 2013; active means max response of -50% or lower; inconclusive means between -30% and -50%; inactive means -30% or higher; further: value at the top dose of about 77 µM; on the % scale 0 is the no-effect control and ±100 the full control effect
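Human PI5P4Kalpha with substrate in 0.038 M HEPES pH 7.4, 0.28 mM EGTA, 0.1% CHAPS, 5% DMSO; reaction started with 5 microM ATP (final), 60 min at room temperature. ADP formed read by ADP-Glo luminescence.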
Starred values were filed as active, the others as inactive; u = inconclusive; x = no result shown; [ ] = remark or other dose. Unless noted, the call rests on the fitted dose curve; in most records, active means well fitted inhibition curve with a large enough effect; inconclusive means small, poorly fitted or top-dose-only effect; inactive means no such curve, though single readings can be large or run the other way.

SMILES	JMJD2A Tudor inh	L3MBTL1 inh	KDM4E inh	HP1b binding inh	BAZ2B block	PI5P4K alpha inh
CCCCC(=O)N/N=C/c1c(O)n(-c2cccc3ccccc23)c(=O)[nH]c1=O	79.4µM*	-20.0%	u	44.5%	79.4µM*	-0.7
N[C@@]1(C(=O)O)CC[C@H](C(=O)O)C1	x	x	-29.6%	x	x	x
C[C@@H]1O[C@H](O[C@H]2C[C@@H](O)[C@@]3(CO)[C@H]4[C@@H](O)C[C@]5(C)[C@@H](C6=CC(=O)OC6)CC[C@]5(O)[C@H]4CC[C@]3(O)C2)[C@@H](O)[C@H](O)[C@@H]1O	x	x	5.4%[25.5 µM]	x	x	x
NO	x	x	1.41µM*	x	x	x
NC(Cn1ccc(=O)[nH]c1=O)C(=O)O (stereo unspecified)	x	x	-25.9%	x	x	x
COc1ccccc1NC(=O)N(Cc1ccc2c(c1)OCO2)C1CCN(Cc2ccccc2)CC1	u	x	x	-4.0%	u	x
CC[C@@]1(O)C(=O)OCc2c1cc1n(c2=O)Cc2cc3cc(O)ccc3nc2-1	x	x	14.0%	x	x	x
Cc1cc(SCc2sc(-c3ccc(C(F)(F)F)c(F)c3)nc2C)ccc1OCC(=O)O	x	x	-14.4%	x	x	x
COCc1cc(C)c(C#N)c(=S)[nH]1	7.94µM*	-0.3%	-0.5%	u	u	-23.6
CN(C(=O)COC(=O)c1ccc([N+](=O)[O-])cc1Cl)C1CCCCC1	-22.6%	x	-3.3%	7.5%	u	-3.6
COc1ccccc1OCC#CCN1CCOCC1	u	-12.4%[2.29 µM]	-3.0%	70.8µM*	28.2µM*	5.5
COc1ccccc1OCC#CCN1CCCC(C)C1 (stereo unspecified)	11.2µM*	36.6%	-3.6%	u	25.1µM*	1.0
C[C@@]12CCC(=O)C[C@@H]1CC[C@@H]1[C@@H]2CC[C@]2(C)C(=O)CC[C@@H]12	x	x	4.4%	x	x	x
c1ccc2c(c1)[nH]c1cnccc12	-23.4%	-4.5%	u	51.7%	14.1%	1.3
O=[N+]([O-])c1cc2c(cc1CNCCc1ccc3c(c1)OCO3)OCO2	1.12µM*	-8.9%	1.0%	39.8µM*	25.1µM*	2.2
COc1ccc(C(C)=O)cc1CN1CC=C(c2ccccc2)CC1	44.7µM*	x	x	79.4µM*	50.1µM*	-1.8
CC(=O)O[C@@H]1C[C@@]2(C)C(c3ccoc3)C[C@H]3O[C@]32[C@]2(C)C(=O)C(O)=C3C(C)(C)C(=O)C=C[C@]3(C)C12 (stereo partly specified)	x	x	-0.8%	x	x	x
Cc1ccc2c(CN3CC=C(c4ccccc4)CC3)cc(=O)oc2c1C	-24.2%	-4.3%	25.1µM*	12.6%	-0.8%	-9.4
Clc1ccc2c(c1)C(c1ccccc1Cl)=NCc1nnc(N3CCN(CCOc4ccccc4)CC3)n1-2	-30.8%	-6.7%	-2.4%	-7.7%	44.7µM*	4.8
CC[C@]1(c2cccc(O)c2)CCCCN(C)C1	x	x	7.2%[25.5 µM]	x	x	x
CCN(CC)CCN=Cc1c(O)n(Cc2ccco2)c(=O)[nH]c1=O	-9.3%	-0.3%	2.4%	-11.6%	-5.1%	0.0
O=C(C1CC(c2ccccc2O)=NO1)N1CCC2(CC1)OCCO2 (stereo unspecified)	14.1µM*	x	-1.6%	12.5%	-7.9%	x
COc1ccccc1C(=O)C1CCCN(Cc2cnc(C)s2)C1 (stereo unspecified)	-18.2%	-8.6%	7.1%	18.6%	u	-0.2
O=C1CCCCC1	-6.9%	2.9%	x	49.5%	9.5%	-2.6
COc1cccc(-n2c(=S)[nH]c3ccccc3c2=O)c1	-1.4%	3.6%	-6.7%	35.7%	-8.5%	4.1
SMILES	JMJD2A Tudor inh	L3MBTL1 inh	KDM4E inh	HP1b binding inh	BAZ2B block	PI5P4K alpha inh
C[C@@H](C1CC[C@@]2(O)C3=CC(=O)[C@@H]4C[C@@H](O)[C@@H](O)C[C@]4(C)[C@H]3CC[C@]12C)[C@H](O)CCC(C)(C)O (stereo partly specified)	-5.5%	x	x	63.8%	x	x
COC(=O)C(C)Oc1ccc(Cc2ncc(C(F)(F)F)cc2Cl)cc1 (stereo unspecified)	56.2%	x	x	117.1%	80.2%	-1.8
CCCCN1C(=O)/C(=C/c2ccc(N(C)C)cc2)C(=O)N(Cc2ccco2)C1=O	u	u	-7.9%	-16.5%	u	-64.3*
CCc1ccc(/C=C(/C#N)C(N)=S)cc1	-34.0%	-4.0%	u	u	u	2.8
CCCCCCCCCCCCCCCCOC[C@@H](O)COP(=O)([O-])OCC[N+](C)(C)C	x	x	2.0%	x	x	x
C/C=C(\C)CN1CCN(c2ccccc2F)CC1	3.16µM*	10.7%	u	u	u	x
Cc1cc(-c2ccc(C)c(S(=O)(=O)N3CCOc4ccc(Cl)cc43)c2)on1	-10.1%	x	x	63.6%	32.9%	x
O=C(O)CCn1cc(C=C2C(=O)NC(=S)NC2=O)c(-c2cccc(Cl)c2)n1	50.1µM*	-18.1%	u	2.7%	u	-86.3*
CCOc1ccc(CN(CCc2ccc3c(c2)OCO3)Cc2cccc(Br)c2)cc1	5.01µM*	x	x	u	u	x
Cc1ccc(OCC(=O)N2CCN(CCc3ccncc3)CC2)cc1	-12.6%	x	x	23.6%	-5.8%	x
Cn1c(=O)oc2cc(S(=O)(=O)N3CCCC(C(=O)NCc4ccccc4Cl)C3)ccc21 (stereo unspecified)	-1.7%	x	x	42.8%	-1.4%	x
COC1C(OC(=O)c2ccc(C)[nH]2)C(O)C(Oc2ccc3c(O)c(NC(=O)c4ccc(O)c(CC=C(C)C)c4)c(=O)oc3c2Cl)OC1(C)C (stereo unspecified)	50.1µM*	-7.7%	-16.5%	u	u	u
NC(C(=O)O)C1CC(Cl)=NO1 (stereo unspecified)	x	3.2%	-13.9%	x	5.0%	x
COc1cccc(-n2c(CNC(=O)OC(C)(C)C)n[nH]c2=S)c1	10µM*	36.3%	0.0%	30.0%	32.0%	2.6
Fc1cccc(F)c1CN1CCN(c2ccc(Cl)cc2)CC1	-17.8%	x	x	-1.4%	-6.8%	25.4
Clc1ccccc1CNCCc1c[nH]c2ccccc12	x	x	x	x	x	3.3
O=c1cc(-c2ccc(O)c(O)c2)oc2cc(O)cc(O)c12	44.7µM*	x	12.6µM*	-15.3%	79.4µM*	-95.0*
CCN(CC)c1ccc(CNCCc2ccc(F)cc2)cc1	u	-20.8%	-12.5%	-16.8%	44.7µM*	2.2
CC(C)(C)c1cc(C=C(C#N)C#N)cc(C(C)(C)C)c1O	2.9%	-19.8%	19.0%	17.7%	u	1.5
